The source made the active and inactive calls.

The source of these data is PubChem BioAssay.
Further: test concentration not given here.

The nature of the first assay: JC-1 mitochondrial signal, unstimulated MM1S myeloma – cell-based, JC-1 fluorescence, 24 h, 100 nL compound, profiling panel (AID 1170). The following applies: MM1S mitochondrial potential, higher = more signal.
In the case of `CN1C(=O)C2C=CC(C(O)c3ccccn3)N(Nc3ccccc3)C2C1=O` (configuration not stated), the z-score came out at 0.0223.
Still for that read-out and setting: the result for `COc1ccc(C#Cc2ccc3c(c2)[C@]2(C(=O)N3)[C@H](c3ccc(O)cc3)N3[C@H](c4ccccc4)[C@H](c4ccccc4)OC(=O)[C@H]3[C@@H]2C(=O)N2CCCCCCC2)cc1` reads 0.366.
The molecule `O=C1OCCC=C[C@H]2OC34C=CCN(Cc5ccccc5)C(=O)[C@H]3N(CCCCCO)C(=O)[C@@H]4C12` (some centres not stated) had a z-score of -0.967.
The same measure, in the same setting: the figure for `COC(=O)C(CC#Cc1ccc2c(c1)[C@]1(C(=O)N2)[C@H](C(=O)NC[C@H](O)c2ccccc2)[C@H]2C(=O)O[C@H](c3ccccc3)[C@H](c3ccccc3)N2[C@@H]1c1ccc(OCCO)cc1)C(=O)OC` is -1.15; for `COCCOC(=O)N1C(=O)[C@@]2(c3cc(C#CCNC(N)=O)ccc31)[C@H](c1ccc(O)cc1)N1[C@H](c3ccccc3)[C@H](c3ccccc3)OC(=O)[C@H]1[C@@H]2C(=O)NC[C@H](O)c1ccccc1` it is -0.0292; for `COC(=O)[C@@]1(Cc2ccccc2)[C@H]2c3cc(C(=O)N4CCCC4)n(Cc4ccc(C)o4)c3C[C@H]2CN1C(=O)c1ccccc1` it is -0.449.
Still for that read-out and setting: the result for `COCC(=C=CC[C@H](O)c1ccc(OCCO)cc1)C[C@H](O)c1cc(Cl)cc(Cl)c1O` reads -1.42.

A short description of the next assay: resazurin metabolic signal in A549 cells – cell-based, resazurin fluorescence, 24 h, PK04 Diversity Set, profiling panel (AID 1171). The following applies: A549 viability, higher = more signal, called active from +8 up or from −8 down. (The colour change of resazurin is a common sign of viable cells or microbes.)
In the case of `C=CCC(OC(C)=O)[C@@H]1[C@@H](N(Cc2ccc(-c3ccccc3)cc2)C(=O)Cc2ccc(OC)cc2)c2cc(OCCCO)ccc2N1C(=O)c1ccc2ccccc2n1` (some centres not stated), the z-score is 0.902 (inactive).
Still for that read-out and setting: the result for `COc1ccc(C#Cc2ccc3c(c2)[C@]2(C(=O)N3)[C@H](C(=O)NC[C@H](O)c3ccccc3)[C@H]3C(=O)O[C@H](c4ccccc4)[C@H](c4ccccc4)N3[C@@H]2c2ccc(OCCO)cc2)cc1` reads -0.171 (inactive); that for `COCCOC(=O)N1C(=O)[C@@]2(c3cc(C#CC4(O)CCCCCC4)ccc31)[C@H](C(=O)N1CCCCCCC1)[C@H]1C(=O)O[C@H](c3ccccc3)[C@H](c3ccccc3)N1[C@@H]2c1ccccc1OCCO`, -1.1 (inactive); that for `COC(=O)c1ccc(OC)c(/C=C\CC(OC(C)=O)c2ccccc2)c1` (configuration not stated), 0.519 (inactive).
On the same count and under the same terms, the figure for `Cc1ccc([C@H]2C(C(=O)O)=C[C@@H](C)N2S(=O)(=O)c2ccc(C)cc2)cc1` is -0.16 (inactive); for `NCCCCCCNC(=O)[C@H]1C[C@H]2C(=O)NCC(=O)N2[C@H]1c1cccc(OCCO)c1` it is 1.34 (inactive); for `COc1ccc(CCN2C(=O)[C@@]3(Cc4ccccc42)c2ccccc2C(=O)N(Cc2ccccc2Cl)[C@H]3c2ccc(CO)cc2)cc1` it is -0.343 (inactive).
As for `C=CC[C@@H](OC(=O)Nc1ccc(OC)cc1)c1ccc(O)c2ccccc12`, the z-score was -0.67 (inactive).
In the case of `CC(C)C[C@@H]1NC(=O)[C@@H]2C[C@H](C(=O)NCCCCCC[N+](C)(C)C)[C@H](c3ccc(O)cc3)N2C1=O`, the z-score was 0.0131 (inactive).
With `O=C1C=CC(=O)[C@@H]2CC(COc3ccccc3)=C3[C@@H](CCc4ccccc4)OB(O)C[C@@H]3[C@H]12`, the z-score was -0.108 (inactive).
On the same count and under the same terms, the figure for `CN(C)CCCCNC(=O)[C@H]1C[C@H]2C(=O)N[C@@H](Cc3ccccc3)C(=O)N2[C@H]1c1ccc(O)cc1` is -0.1 (inactive).
Same read-out and setting: the result for `CCCC[C@H]1OB(O)C[C@H]2C1=C(C)C[C@H]1C(=O)N(Cc3ccccc3)C(=O)[C@H]12` reads 0.174 (inactive); that for `C=C[C@@H](COC(C)=O)N(Cc1ccc([N+](=O)[O-])cc1)S(=O)(=O)c1ccc(Br)cc1`, 2.05 (inactive).
As to `COc1ccc([Si](C)(C)[C@@H]2[C@@H](CCn3cc([C@H](O)c4ccccc4)nn3)O[C@]3(C(=O)N(Cc4ccc(N5C(=O)c6cccc7cccc5c67)cc4)c4ccccc43)[C@H]2C)cc1`, the z-score is -1.92 (inactive).
On the same count and under the same terms, the result for `CC(C)(C)OC(=O)CC[C@@]1(C(=O)NCCN2CCOCC2)N=C(c2ccc(OCCCO)cc2)O[C@@H]1c1ccccc1` reads -0.24 (inactive); that for `O=C1O[C@@H](c2ccccc2)[C@@H](c2ccccc2)N2[C@@H](c3ccccc3OCCO)[C@]3(C(=O)Nc4ccc(C#CC5(O)CCCCCC5)cc43)[C@@H](C(=O)Nc3nc4ccccc4s3)[C@H]12`, -1.34 (inactive).
In the case of `COCCOC(=O)N1C(=O)[C@@]2(c3cc(C#CCNC(N)=O)ccc31)[C@H](c1ccc(OCCO)cc1)N1[C@H](c3ccccc3)[C@H](c3ccccc3)OC(=O)[C@H]1[C@@H]2C(=O)N1CCc2cc(OC)c(OC)cc2C1`, the z-score was -0.189 (inactive).
Regarding `CCOC(=O)C[C@H]1[C@H](OC(=O)c2ccc(C(=O)c3ccccc3)cc2)[C@@H](NC(=O)C2CCCCC2)c2cc(OCCCO)ccc2N1C(=O)c1ccccc1`, the z-score was 0.352 (inactive).
Still for that read-out and setting: the result for `CC(C)=CCCC(C)=CC(O)C1C=CC2C(=O)N(c3ccccc3)C(=O)C2N1Nc1ccccc1` (configuration not stated) reads -0.518 (inactive); that for `COC(=O)[C@@]1(Cc2ccc(OC)cc2)[C@H]2c3cc(C(=O)N4CCCC4)n(CCc4c[nH]c5cc(F)ccc45)c3C[C@H]2CN1C(=O)c1ccccc1`, 0.313 (inactive).
Same read-out and setting: the result for `Cc1ccc(F)cc1S(=O)(=O)N[C@@H]1CCN(Cc2ccc(-c3ccccc3)cc2)C1` reads -0.464 (inactive); that for `COC(=O)[C@@]1(Cc2ccc(OC)cc2)[C@H]2c3cc(C(=O)N(C)C)n(Cc4c(OC)[nH]cc(C)c4=O)c3C[C@H]2CN1C(=O)c1ccccc1`, -1.52 (inactive).
Consider `[N-]=[N+]=Nc1ccccc1[C@H]1OC(c2ccc(OCCCO)cc2)=N[C@@]1(CCS(=O)(=O)c1ccccc1)C(=O)O`, for which the z-score is 0.315 (inactive).
Still for that read-out and setting: the result for `COC(=O)c1ccc(C(O)C2C=CC3C(=O)N(C)C(=O)C3N2NC(=O)OC(C)(C)C)o1` (configuration not stated) reads 0.347 (inactive).
Still for that read-out and setting: the figure for `CC=CC(O)C1C=CC2C(=O)N(c3ccccc3)C(=O)C2N1Nc1ccc(C(C)C)cc1` (configuration not stated) is -1.65 (inactive).
Same read-out and setting: the figure for `O=C1C[C@@](C(=O)NC2CC2)(c2ccc([N+](=O)[O-])cc2)[C@@H](c2ccc(CO)cc2)N1CC12CC3CC(CC(C3)C1)C2` is -1.45 (inactive).
Consider `COc1ccc(C(O)C2C=CC3C(=O)N(C)C(=O)C3N2Nc2ccccc2)cc1OCc1ccccc1` (configuration not stated), for which the z-score is 1.88 (inactive).
For `[N-]=[N+]=NCc1ccccc1C[C@@]1(C(=O)N2CCOCC2)N=C(c2ccc(OCCCO)cc2)O[C@@H]1c1ccccc1CN=[N+]=[N-]`, the z-score was -1.46 (inactive).
Still for that read-out and setting: the figure for `CN1C(=O)C2C=CC(C(O)c3ccccn3)N(Nc3ccccc3)C2C1=O` (configuration not stated) is -0.205 (inactive).
Still for that read-out and setting: the result for `COc1ccc(C#Cc2ccc3c(c2)[C@]2(C(=O)N3)[C@H](c3ccc(O)cc3)N3[C@H](c4ccccc4)[C@H](c4ccccc4)OC(=O)[C@H]3[C@@H]2C(=O)N2CCCCCCC2)cc1` reads -0.531 (inactive); that for `O=C1OCCC=C[C@H]2OC34C=CCN(Cc5ccccc5)C(=O)[C@H]3N(CCCCCO)C(=O)[C@@H]4C12` (some centres not stated), 0.872 (inactive); that for `COC(=O)C(CC#Cc1ccc2c(c1)[C@]1(C(=O)N2)[C@H](C(=O)NC[C@H](O)c2ccccc2)[C@H]2C(=O)O[C@H](c3ccccc3)[C@H](c3ccccc3)N2[C@@H]1c1ccc(OCCO)cc1)C(=O)OC`, 0.199 (inactive).
Still for that read-out and setting: the figure for `COCCOC(=O)N1C(=O)[C@@]2(c3cc(C#CCNC(N)=O)ccc31)[C@H](c1ccc(O)cc1)N1[C@H](c3ccccc3)[C@H](c3ccccc3)OC(=O)[C@H]1[C@@H]2C(=O)NC[C@H](O)c1ccccc1` is -0.803 (inactive).
On to `COC(=O)[C@@]1(Cc2ccccc2)[C@H]2c3cc(C(=O)N4CCCC4)n(Cc4ccc(C)o4)c3C[C@H]2CN1C(=O)c1ccccc1`, for which the z-score was -0.646 (inactive).
On the same count and under the same terms, the figure for `COCC(=C=CC[C@H](O)c1ccc(OCCO)cc1)C[C@H](O)c1cc(Cl)cc(Cl)c1O` is 0.799 (inactive).
